In PubChem BioAssay (NCI):
This is part of a sample that, as a whole, favours compounds with a hit. Of some 79,000 tested, about 15% had one in any assay. Active and inactive are the calls of the source. No stated cut-off is given here; in the data, active means growth inhibition above about 70%; inactive means the rest.

Legend:
[1] = NCI Yeast Anticancer Drug Screen. Data for the mec2-1 strain (AID 157); details: S. cerevisiae mec2-1 strain, hits give high values
Method in brief: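 Yeast mec2-1 mutant treated with compound. Readout: growth inhibition vs vehicle controls.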

[2] = NCI Yeast Anticancer Drug Screen. Data for the rad14 strain (AID 159);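 further: 0% = growth of vehicle-treated control cultures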; details: S. cerevisiae rad14 strain growth inhibition, hits give high values
Method in brief: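 Growth inhibition vs vehicle controls; genetically altered yeast strain (DNA damage repair defect) treated with test compounds.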

[3] = NCI Yeast Anticancer Drug Screen. Data for the sgs1 mgt1 strain (AID 161);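 further: 0% = growth of cultures given vehicle only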; details: S. cerevisiae sgs1 mgt1 strain, hits give high values
Method in brief: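 Genetically altered yeast, compound exposure, growth inhibition relative to vehicle.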

[4] = NCI Yeast Anticancer Drug Screen. Data for the CLN2oe strain (AID 163);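 further: 0% = growth of vehicle-only control cultures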; details: S. cerevisiae CLN2oe strain, hits give high values
Method in brief: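 Read-out: yeast growth inhibition, expressed relative to vehicle-only controls. The strain bears an engineered cell-cycle alteration.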

[5] = NCI Yeast Anticancer Drug Screen. Data for the cln2 rad14 strain (AID 165);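 further: 0% = growth equal to vehicle treated cultures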; details: S. cerevisiae cln2 rad14 strain, hits give high values
Method in brief: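 cln2 rad14 yeast strain; compound exposure; growth inhibition read vs vehicle controls.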

[6] = NCI Yeast Anticancer Drug Screen. Data for the bub3 strain (AID 167); details: S. cerevisiae bub3 mutant strain, hits give high values
Method in brief: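 Readout: yeast growth inhibition, expressed relative to vehicle-only wells. The test organism is a mutant strain from a panel with lesions in DNA repair or checkpoint genes.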

[7] = NCI Yeast Anticancer Drug Screen. Data for the wt2 strain (AID 169);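 further: 0% = growth of vehicle-treated yeast cultures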; details: S. cerevisiae wt2 strain growth inhibition, hits give high values
Method in brief: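 Read-out: growth inhibition versus vehicle-treated control cultures after compound exposure of the yeast strain.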

[8] = NCI Yeast Anticancer Drug Screen. Data for the sgs1 strain (AID 173);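 further: 0% = growth of vehicle-only control cultures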; details: S. cerevisiae sgs1 mutant, hits give high values
Method in brief: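 Read-out: yeast growth inhibition relative to vehicle controls, following compound exposure of a strain with a defined DNA repair/cell cycle alteration.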

[9] = NCI Yeast Anticancer Drug Screen. Data for the mlh1 rad18 strain (AID 175); details: S. cerevisiae mlh1 rad18 strain growth inhibition, hits give high values
Method in brief: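 Yeast w/ defined DNA-repair lesions; compound exposure; growth vs vehicle controls → % inhibition.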

[10] = NCI Yeast Anticancer Drug Screen. Data for the rad18 strain (AID 177); details: S. cerevisiae rad18 mutant growth inhibition, hits give high values
Method in brief: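 Readout: growth inhibition vs vehicle controls. Cells: genetically altered yeast strain, DNA repair defect.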

[11] = NCI Yeast Anticancer Drug Screen. Data for the wt1 strain (AID 149);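 further: 0% = growth of vehicle-treated wt1 cultures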; details: S. cerevisiae wt1 strain (SPY 50644) growth inhibition, hits give high values
Method in brief: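 Growth inhibition read against vehicle controls after compound exposure of the wt1 yeast strain.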

[12] = NCI Yeast Anticancer Drug Screen. Data for the rad50EPP+ strain (AID 151);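 further: 0% = growth of vehicle-treated control cultures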; details: S. cerevisiae rad50 mutant strain, hits give high values
Method in brief: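 Growth inhibition read against vehicle controls in rad50EPP+ yeast, a strain altered in DNA damage repair, after compound exposure.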

[13] = NCI Yeast Anticancer Drug Screen. Data for the mgt1 strain (AID 153); details: S. cerevisiae mgt1 mutant growth inhibition, hits give high values
Method in brief: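 mgt1 yeast grown with test compound; read-out is growth inhibition versus vehicle-treated cultures.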

[14] = NCI Yeast Anticancer Drug Screen. Data for the rad50 strain (AID 155);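 further: 0% = growth of vehicle-only cultures of the same strain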; details: S. cerevisiae rad50 strain growth inhibition, hits give high values
Method in brief: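 Readout: growth inhibition relative to vehicle-treated cultures. Compound exposure was carried out in a genetically defined yeast strain deficient in DNA damage repair.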

[15] = NCI Yeast Anticancer Drug Screen. Data for the mlh1 strain (AID 171);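 further: 0% = growth of vehicle-treated control cultures of the same strain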; details: S. cerevisiae mlh1 strain growth inhibition, hits give high values
Method in brief: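 Read-out: growth inhibition versus vehicle controls. Strain: engineered yeast with a defined DNA repair or cell cycle defect, compound-treated.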

[16] = at 5.0 µM (retest, dose inferred, filed as 0.5)
[17] = at 50.0 µM (retest, dose inferred, filed as 5.0)

Measured: growth inhibition

COC(=O)/C(C#N)=C\NC(=S)C(N)=S
inactive: [2]; at 1.2 µM 4% | [2]; at 3.7 µM 15% | [3]; [16] 13% | [4]; at 1.2 µM 21% | [4]; at 3.7 µM 40% | [5]; [16] 22% | [6]; at 1.2 µM 24% | [6]; at 3.7 µM 34% | [6]; [16] 4% | [7]; at 1.2 µM -6% | [7]; at 3.7 µM 10% | [7]; at 11.0 µM 40% | [8]; at 1.2 µM 9% | [8]; at 3.7 µM 25% | [9]; [16] 50% | [10]; at 1.2 µM -4% | [10]; at 3.7 µM 16% | [10]; at 11.0 µM 53%
active: [1]; at 100.0 µM 98% | [2]; at 11.0 µM 98% | [2]; at 33.0 µM 99% | [2]; at 100.0 µM 98% | [3]; [17] 98% | [3]; at 50.0 µM 91.1% | [4]; at 11.0 µM 96% | [4]; at 33.0 µM 100% | [4]; at 100.0 µM 98% | [5]; [17] 99% | [5]; at 50.0 µM 89.5% | [6]; at 11.0 µM 99% | [6]; at 33.0 µM 99% | [6]; [17] 99% | [6]; at 50.0 µM 91.3% | [6]; at 100.0 µM 98% | [7]; at 33.0 µM 99% | [7]; at 100.0 µM 98% | [8]; at 11.0 µM 86% | [8]; at 33.0 µM 99% | [8]; at 100.0 µM 98% | [9]; [17] 98% | [9]; at 50.0 µM 89.3% | [10]; at 33.0 µM 99% | [10]; at 100.0 µM 98%

CCCCS/C(=C(/C#N)C(N)=O)c1cc2c([nH]1)CCCC2
active: [6]; [17] 71% | [6]; at 50.0 µM 83.5% | [6]; at 100.0 µM 81% | [7]; at 100.0 µM 98% | [8]; at 100.0 µM 72%
inactive: [11]; at 1.2 µM -9% | [11]; at 3.7 µM 0% | [11]; at 11.0 µM -8% | [11]; at 33.0 µM -12% | [11]; at 100.0 µM 56% | [12]; at 1.2 µM 11% | [12]; at 3.7 µM 13% | [12]; at 11.0 µM 11% | [12]; at 33.0 µM 22% | [12]; at 100.0 µM 31% | [13]; at 1.2 µM -7% | [13]; at 3.7 µM -21% | [13]; at 11.0 µM -21% | [13]; at 33.0 µM -14% | [13]; at 100.0 µM 49% | [14]; at 1.2 µM 25% | [14]; at 3.7 µM 23% | [14]; [16] 16% | [14]; at 11.0 µM 24% | [14]; at 33.0 µM 28% | [14]; [17] 30% | [14]; at 50.0 µM 41.2% | [14]; at 100.0 µM 48% | [1]; at 1.2 µM -8% | [1]; at 3.7 µM -22% | [1]; [16] -1% | [1]; at 11.0 µM -17% | [1]; at 33.0 µM -34% | [1]; [17] 13% | [1]; at 50.0 µM 62.4% | [1]; at 100.0 µM 52% | [2]; at 1.2 µM -11% | [2]; at 3.7 µM -9% | [2]; at 11.0 µM -13% | [2]; at 33.0 µM -16% | [2]; at 100.0 µM 62% | [3]; [16] 9% | [3]; [17] 31% | [3]; at 50.0 µM 60.5% | [4]; at 1.2 µM -21% | [4]; at 3.7 µM -19% | [4]; at 11.0 µM -18% | [4]; at 33.0 µM -32% | [4]; at 100.0 µM 56% | [5]; [16] 8% | [5]; [17] 24% | [5]; at 50.0 µM 54.2% | [6]; at 1.2 µM -37% | [6]; at 3.7 µM -36% | [6]; [16] 4% | [6]; at 11.0 µM -30% | [6]; at 33.0 µM -6% | [7]; at 1.2 µM -13% | [7]; at 3.7 µM -17% | [7]; at 11.0 µM -16% | [7]; at 33.0 µM 6% | [15]; at 1.2 µM -13% | [15]; at 3.7 µM -19% | [15]; at 11.0 µM -30% | [15]; at 33.0 µM -36% | [15]; at 100.0 µM 54% | [8]; at 1.2 µM 12% | [8]; at 3.7 µM 17% | [8]; at 11.0 µM 18% | [8]; at 33.0 µM 22% | [9]; [16] 13% | [9]; [17] 46% | [9]; at 50.0 µM -32.3% | [10]; at 1.2 µM 0% | [10]; at 3.7 µM -13% | [10]; at 11.0 µM -24% | [10]; at 33.0 µM -19% | [10]; at 100.0 µM 44%
